# Experimental data reported in PubChem BioAssay (EPA / NIEHS).
# Inconclusive results are not listed. Calls of active or inactive are those of the source. How the source made its calls: active means hit-call score of the fitted dose curve at least 0.9, where 1 is the maximum; inconclusive means response in the unintended direction; inactive means score below 0.9.
# Assay: Tanguay_ZF_120hpf_NC_legacy: (Legacy) Oregon State University Tanguay Lab 120 Hour Post-fertilization zebrafish Assay for Notochord and Tail Malformation (AID 2283656)
# Method: Tanguay_ZF_120hpf_legacy is a whole embryo, multiplexed endpoint assay using zebrafish larvae exposed for 120 hours post fertilization on a 96-well plate.Tanguay_ZF_120hpf_NC_legacy is one of one assay component(s) measured or calculated from the Tanguay_ZF_120hpf_legacy assay. It is designed to make measurements of zebrafish development as detected with brightfield microscopy of developing zebrafish embryos.Data from the assay component Tanguay_ZF_120hpf_NC_legacy was analyzed into 1 assay endpoints. This assay endpoint, Tanguay_ZF_120hpf_NC_legacy, was analyzed in the positive analysis fitting direction relative to DMSO as the negative control and baseline of activity. Using a type of morphology reporter, gain-of-signal activity can be used to understand changes in developmentals as they relate to the whole embryo. To generalize the intended target to other relatable targets, this assay endpoint is annotated to the zebrafish development intended target family, where the subfamily is embryonic notochord morphogenesis.
# Zebrafish husbandry: Tropical 5D wild-type adult zebrafish were housed in at an approximate density of 1000 per 100 gallon tank at the Sinnhuber Aquatic Research Laboratory, Oregon State University, Corvallis, OR. Each tank was kept at standard laboratory conditions of 28C on a 14-h light/10-h dark photoperiod in fish water consisting of reverse osmosis water supplemented with a commercially available salt (Instant Ocean). Spawning funnels were placed into the tanks the night prior, and embryos were collected and staged. To increase bioavailability, the chorion was enzymatically removed using pronase (63.6mg/ml, >/= 3.5U/mg, Sigma-Aldrich: P5147) at 4 hours post fertilization (hpf) using a custom automated dechorionator.Chemical exposures: Six hpf dechorionated embryos were placed 1 embryo per well in a 96-well plate prefilled with 90 ul of EM using automated embryo placement systems (AEPS). Ten microliters of each row of dilution plate 2 was added to 2 exposure plates. The final DMSO concentration used was 0.64% (vol/vol). Thirty-two embryos were also exposed to 5uM trimethyltin chloride (positive control). Plates were sealed to prevent evaporation and foil covered to reduce light exposure and kept in a 28C incubator. Embryos were statically exposed until 120 hpf. At 24 hpf, embryos were assessed for photomotor response using a custom photomotor response analysis tool (PRAT) and for developmental toxicity endpoints (MO24: mortality at 24 hpf, DP: developmental progression, SM: spontaneous movement, and NC: notochord distortion). At 120 hpf, locomotor activity was measured using Viewpoint Zebralab and assessed for 18 endpoints. Zebrafish acquisition and analysis program (ZAAP), a custom program designed to inventory, acquire, and manage zebrafish data, was used to collect developmental endpoints as either present or absent (i.e., binary responses were recorded). If mortality occurred for an embryo (at either 24 or 120 hpf), the non-mortality endpoints were not measured.
SMILES,outcome,AC50
OCCC(F)(F)C(F)(F)C(F)(F)C(F)(F)C(F)(F)C(F)(F)C(F)(F)C(F)(F)F,inactive,
CCc1ccc(CCOc2ccc(CC3SC(=O)NC3=O)cc2)nc1 (stereo not given),inactive,
CCCOC(=O)c1ccc(O)cc1,inactive,
c1ccc2c(c1)Cc1ccccc1-2,inactive,
CCc1nn(C2CCCCC2)c2cc(C3(C#N)CCC(C(=O)O)CC3)ccc12 (stereo not given),inactive,
c1ccc2c(c1)ccc1ccccc12,inactive,
C#C[C@]1(O)CC[C@H]2[C@@H]3CCC4=CC(=O)CC[C@@H]4[C@H]3CC[C@@]21C,inactive,
O=C(O)c1ccccc1C(c1ccc(O)cc1)c1ccc(O)cc1,inactive,
Cc1cc(CCN2CCN(c3nsc4ccccc34)CC2)cc2c1NC(=O)CC2(C)C,,4880 nM (active)
C[C@@H]1C[C@H]2[C@@H]3CCC4=CC(=O)C=C[C@]4(C)[C@@]3(F)[C@@H](O)C[C@]2(C)[C@@]1(O)C(=O)COP(=O)(O)O,inactive,
CCCCCCCCCCCCN1CCCC1=O,inactive,
CC(C)(C)c1cccc(C(C)(C)C)c1O,inactive,
CC(C)(C)c1ccc(O)c(C(C)(C)C)c1,inactive,
CC(O)CO (stereo not given),inactive,
CC(=O)NC1(c2cccc(F)c2)CCN(CC[C@@]2(c3ccc(Cl)c(Cl)c3)CN(c3ccccc3)C(=O)CO2)CC1,inactive,
CCCCCCCCC(=O)O,inactive,
C=C(C)C(=O)OCCC(F)(F)C(F)(F)C(F)(F)C(F)(F)C(F)(F)C(F)(F)F,inactive,
CC[C@H](c1ccc(O)cc1)[C@@H](CC)c1ccc(O)cc1,inactive,
CC(C)(C)c1cc(C(C)(C)C)c(O)c(C(C)(C)C)c1,inactive,
CC#C[C@]1(O)CC[C@H]2[C@@H]3CCC4=CC(=O)CCC4=C3[C@@H](c3ccc(N(C)C)cc3)C[C@@]21C,inactive,

SMILES,outcome,AC50
ClC1=C(Cl)C(Cl)(Cl)C(Cl)=C1Cl,inactive,
OC1CCCCC1,inactive,
COCC(C)OCC(C)O (stereo not given),inactive,
Oc1cc2ccccc2c2ccccc12,inactive,
CCOC(=O)CC(O)(CC(=O)OCC)C(=O)OCC,inactive,
CCN(CC)CCNc1ccc(CNC=O)c2sc3ccc(OC)cc3c(=O)c12,inactive,
Nc1cccc2c(N)cccc12,inactive,
CC1=C(/C=C/C(C)=C/C=C/C(C)=C/C(=O)O)C(C)(C)CCC1,,272 nM (active)
CC[C@H](C)[C@@H](C(=O)O)n1sc2ccccc2c1=O,inactive,
CCCCCCC(=O)O,inactive,
O=c1c(-c2ccc(O)cc2)coc2cc(O)ccc12,inactive,
COC(=O)CCCCC(=O)OC,inactive,
CC(C)CCCCCCOC(=O)CCCCC(=O)OCCCCCCC(C)C,inactive,
CCCCC(CC)COC(=O)CCCCC(=O)OCc1ccccc1 (stereo not given),inactive,
CN1CCC[C@H]1c1cccnc1,inactive,
Cc1cc(C)c(O)c(C)c1,inactive,
O=[N+]([O-])c1ccc(O)cc1,inactive,
CCCCCCCCOC(=O)CCCCCCCCC(=O)OCCCCCCCC,inactive,
CN1CCN(c2ccccc2/C=C2\SCCN(c3ccc(Cl)c(Cl)c3)C2=O)CC1,inactive,
CCC(=C(c1ccc(O)cc1)c1ccc(OCCN(C)C)cc1)c1ccccc1,inactive,
